The structures appear in SMILES notation. Active and inactive are the calls of the source. The calls were made as follows: active = hit-call score of the fitted dose curve at least 0.9, where 1 is the maximum; inactive = score below 0.9.

The experiment can be described thus: APR_HepG2_CellLoss_1hr: Apredica 1-hour HepG2 Assay for Cell Loss (AID 2282668).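 Also: curves fitted both ways against DMSO so gain or loss of cells counts.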 The note with it: high-content imaging. The protocol:
APR_HepG2_1hr is a cell-based, multiplexed-readout assay that uses HepG2, a human liver cell line, with measurements taken at 1 hour after chemical dosing in a 384-well plate.APR_HepG2_CellLoss_1hr is one of 10 assay component(s) measured or calculated from the APR_HepG2_1hr assay. It is designed to make measurements of cell number, a form of viability reporter, as detected with fluorescence intensity signals by HCS Fluorescent Imaging technology.Data from the assay component APR_HepG2_CellLoss_1hr was analyzed into 1 assay endpoint. This assay endpoint, APR_HepG2_CellLoss_1hr, was analyzed with bidirectional fitting relative to DMSO as the negative control and baseline of activity. Using a type of viability reporter, measures of all nuclear dna for gain or loss-of-signal activity can be used to understand the viability at the cellular-level. Furthermore, this assay endpoint can be referred to as a secondary readout, because this assay has produced multiple assay endpoints where this one serves a viability function. To generalize the intended target to other relatable targets, this assay endpoint is annotated to the cell cycle intended target family, where the subfamily is proliferation.
Cells were treated with dimethyl sulfoxide (DMSO) as a solvent control at a final concentration of 0.5% v/v or with compounds in DMSO with a resulting final DMSO concentration of 0.5% v/v. Compound treatment was done at concentrations of 0.39, 0.78, 1.56, 3.12, 6.24, 12.5, 25, 50, 100, and 200 uM in duplicate on each plate. Cells were treated with compounds for 1, 24, or 72 hr. Carbonyl […] m-chloro-phenylhydrazone (CCCP) and taxol were used as positive controls for mitochondrial function and cytoskeletal stability, respectively; DMSO served as the negative control for this experiment. Cells were fixed by the direct addition of 50 uL formaldehyde in Hank's Balanced Salt Solution (HBSS) to a final concentration of 3.7%. After incubation in the fixation medium for 30 min at room temperature (293-298 K), cells were rinsed twice with HBSS and treated with cell permeabilization buffer (16 uL of 0.5% Triton X-100) for 10 min at room temperature (293-298 K) before labeling. For mitochondrial membrane potential and mitochondrial measurements, pre-fixed cells were incubated with 50 uL of MitoTracker Red CMXRos (Invitrogen) at a concentration of 250 nM for 30 min before fixation. In the remaining cases, post-fixed cells were labeled by incubation with a multiplexed mixture of primary antibodies in HBSS for 60 min at room temperature (293-298 K) to detect immunoreactivity of c-Jun (1:500), phospho-histone H3 (1:100), phospho-histone H2A.x (1:200), p53 (1:400), alpha-tubulin (1:200) and Hoechst 33342 (2 ug/mL). Cells were labeled for multiplexed imaging on two separate plates: a) Hoechst 33342, MitoTracker Red, phospho-histone H3, and alpha-tubulin, and b) Hoechst 33342, phospho-histone H2A.x, and c-Jun. A final rinse with HBSS (50 uL) was performed before analysis. The primary and secondary antibodies for the proteins were phospho-histone H3 (rabbit anti-phospho-histone H3 and FITC-donkey anti-rabbit IgG), phospho-histone H2A.x (mouse anti-phospho-histone H2A.x and FITC-donkey anti-mouse IgG), c-Jun (rabbit anti-phospho-c-Jun and Cy3-donkey anti-rabbit IgG), p53 (sheep anti-p53 and Cy5-donkey anti-sheep IgG), alpha-tubulin (mouse anti-alpha-tubulin and Cy5-donkey anti-mouse IgG). These antibodies are available as the CellCiphr HepG2 assay kit (Millipore).Digital images of each well were captured using a Cellomics ArrayScan VTI (Thermo Scientific Cellomics) (0.8 NA objective, 0.63x optical coupler, and XF-93 filter set) at 20x magnification. The images were acquired using the autofocus feature of the ArrayScan instrument, which entails the following steps. First, the camera focuses on channel 1 (Hoechst 33342), where nuclei are identified. Second, a Z offset of 1 um is used for capturing mitochondria (MitoTracker Red). […]
With `Cc1cc(C)nc(NC(=O)NS(=O)(=O)c2ccccc2C(=O)OC2COC2)n1`, the result was inactive. Consider `CCOCN(C(=O)CCl)c1c(C)cccc1CC`, for which the result was inactive. For `CCOC1Oc2ccc(OS(C)(=O)=O)cc2C1(C)C` (stereo not given), the call was inactive.

As to `CCS(=O)(=O)c1cccnc1S(=O)(=O)NC(=O)Nc1nc(OC)cc(OC)n1`, the compound was classed as inactive. On to `CN1CSC(=S)N(C)C1`, for which the result was inactive. For the compound `CCCN(CCC)c1c([N+](=O)[O-])cc(C(F)(F)F)cc1[N+](=O)[O-]`, the compound was called inactive. As for `CCc1ccc(C(=O)NN(C(=O)c2cc(C)cc(C)c2)C(C)(C)C)cc1`, the call was inactive. Same read-out and setting: under `CNC(=O)Oc1ccccc1OC(C)C` stands “inactive”; under `O=C(O)CCCOc1ccc(Cl)cc1Cl`, “inactive”. As for `Oc1ccc(Cl)cc1Cc1ccccc1`, the AC50 was 118 µM (active). As for `CNC(=O)CSP(=S)(OC)OC`, the result was inactive. On to `COc1nn(CSP(=S)(OC)OC)c(=O)s1`, for which the call was inactive.

In the case of `COP(=S)(OC)Oc1ccc(SC)c(C)c1`, the result was inactive. Same read-out and setting: under `O=[N+]([O-])/N=C1\NCCN1Cc1ccc(Cl)nc1` stands “inactive”. Take `COC(=O)c1ccccc1S(=O)(=O)NC(=O)Nc1nc(C)nc(OC)n1`: the result was inactive. `N#CN`: the result was inactive. Turning to `CC(C)OC(=O)Nc1cccc(Cl)c1`, the outcome was inactive.

Turning to `CCC(C)(C)C(=O)OC1=C(c2ccc(Cl)cc2Cl)C(=O)OC12CCCCC2`, the outcome was inactive. For the compound `CC[C@H](C)[C@H]1O[C@]2(C=C[C@@H]1C)C[C@@H]1C[C@@H](C/C=C(\C)[C@@H](O[C@H]3C[C@H](OC)[C@@H](O[C@H]4C[C@H](OC)[C@@H](O)[C@H](C)O4)[C@H](C)O3)[C@@H](C)/C=C/C=C3\CO[C@@H]4[C@H](O)C(C)=C[C@@H](C(=O)O1)[C@]34O)O2` (tested in a mixture with another compound), the result was inactive. Consider `CC(C)(C)C(O)C(Oc1ccc(Cl)cc1)n1cncn1` (stereo not given), for which the result was inactive. As to `Clc1ccccc1-c1nnc(-c2ccccc2Cl)nn1`, the result was inactive. Turning to `O=C(Nc1ccccc1)Nc1cnns1`, the call was inactive. Consider `CCC(C)(NC(=O)c1cc(Cl)c(C)c(Cl)c1)C(=O)CCl` (stereo not given), for which the call was inactive. Take `O=C1c2ccccc2C(=O)N1SC(Cl)(Cl)Cl`: the call was inactive. Regarding `CCOc1nc(NC)nc(NC(=O)NS(=O)(=O)c2ccccc2C(=O)OC)n1`, the outcome was inactive.

As to `CC(C)N(C(=O)COc1nnc(C(F)(F)F)s1)c1ccc(F)cc1`, the call was inactive. As to `Oc1cc(Cl)ccc1Oc1ccc(Cl)cc1Cl`, the AC50 is 114 µM (active).

`C[C@H]1[C@H](c2ccc(Cl)cc2)SC(=O)N1C(=O)NC1CCCCC1`: the compound was called inactive.

For the compound `CCC(C)Nc1c([N+](=O)[O-])cc(C(C)(C)C)cc1[N+](=O)[O-]` (stereo not given), the result was inactive.

`CC1(c2ccc(Oc3ccccc3)cc2)OC(=O)N(Nc2ccccc2)C1=O` (stereo not given): the compound was classed as inactive. Consider `CC(C)(C)C(O)/C(=C\c1ccc(Cl)cc1Cl)n1cncn1` (stereo not given), for which the outcome was inactive. On to `ClC1C(Cl)C(Cl)C(Cl)C(Cl)C1Cl` (stereo not given), for which the compound was called inactive. Take `COC(=O)c1ccccc1CS(=O)(=O)NC(=O)Nc1nc(OC)cc(OC)n1`: the compound was called inactive. Regarding `N#Cc1c(Cl)c(Cl)c(Cl)c(C#N)c1Cl`, the AC50 is 15.8 µM (active). On to `O=C(NC(=O)c1c(F)cccc1F)Nc1ccc(OC(F)(F)C(F)OC(F)(F)F)c(Cl)c1` (stereo not given), for which the compound was classed as inactive. In the case of `CC1(C)C(C=C(Cl)Cl)C1C(=O)OC(C#N)c1ccc(F)c(Oc2ccccc2)c1` (stereo not given), the result was inactive. Turning to `[2H]C1([2H])[n+]2ccccc2-c2cccc[n+]2C1([2H])[2H]`, the call was inactive. Consider `COC(=O)c1ccccc1S(=O)(=O)NC(=O)N(C)c1nc(C)nc(OC)n1`, for which the result was inactive. Turning to `COP(=O)(OC)OC=C(Cl)Cl`, the outcome was inactive. On to `O=C(O)COc1ccc(Cl)cc1Cl`, for which the call was inactive.

As usually defined, the AC50 is the concentration giving half of the maximal activity seen.

These data come from PubChem BioAssay (EPA / NIEHS).
